Screening data (PubChem)
The entries come from a sample that favours hits as a whole.
Methyltransferases = Primary Screen for Target Class Profiling of Small Molecule Inhibitors of Methyltransferases; purified enzyme, MTase-Glo SAH luminescence; hits give low values; calls only at 40 µM; hit rate 3.9% among 25,000; AID 1745853, 2022; call rule not given here
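Each enzyme was assayed with SAM and its substrate. SAH formation detected by MTase-Glo luminescence; single-point 40 uM screen[…].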
An asterisk follows results filed as active; ! = not active in a repeat. % is scaled to controls: 0 for no effect and ±100 for the full control effect.

CCCn1c(=O)c2ccc(C(=O)NC3CCCC3)cc2n2c(=O)n(CC(=O)Nc3ccccc3F)nc12 was read as Methyltransferases inactive.
For Cc1cc2c(cc1Cl)N(C(=O)Nc1ccnc3ccccc13)CC2 the results were Methyltransferases active.
COC[C@H]1C[C@@H](NC(=O)Nc2cccnc2)[C@H](O)[C@@H]1O was read as Methyltransferases inactive.
For Cc1nnc(CNC(=O)C2CCC(=O)N(CCN3CCOCC3)C2)o1 (stereo not drawn) the results were Methyltransferases inactive.
Screening COC(=O)C1=CO[C@@H](O[C@@H]2O[C@H](CO)[C@@H](O)[C@H](O)[C@H]2O)[C@@H]2C(CO)=CC[C@H]12 returned Methyltransferases inactive.
Screening COc1ccc(OC)c(S(=O)(=O)N2CCCC(Cc3ncc(C)n3C(C)C)C2)c1 (stereo not drawn) returned Methyltransferases inactive.
`CCOC(=O)C1CCCN(c2nc3c(S(=O)(=O)c4ccccc4)nnn3c3ccccc23)C1` (stereo not drawn) gave Methyltransferases inactive.
`COCC(=O)Nc1ccc(-c2noc([C@@H]3CCCN3Cc3ncc[nH]3)n2)cn1` gave Methyltransferases inactive.
For CCCn1c(=O)c2ccc(C(=O)NC(C)CC)cc2n2c(SCC(N)=O)nnc12 (stereo not drawn) the results were Methyltransferases inactive.
Screening c1ccc(-c2noc(CC3CCOC4(CCN(Cc5cccnc5)CC4)C3)n2)cc1 (stereo not drawn) returned Methyltransferases inactive.
CC1(CO)CC(O)[C@]2(C(=O)O)CCC34CC3(C=CC3[C@]5(C)C(CC[C@]34C)C(C)(CO)[C@@H](O)[C@H](O)[C@@H]5O)C2C1 (stereo partly drawn) was read as Methyltransferases active.
For COC(C)c1nc(C2CCOCC2)nn1Cc1ccc2c(c1)OCO2 (stereo not drawn) the results were Methyltransferases inactive.
Screening O=C(CCc1nnc2n(Cc3ccccc3)c(=O)c3ccccc3n12)NCCN1CCCC1 returned Methyltransferases inactive.
COc1cc2c(cc1OC)CN(CCc1ccc(NC(=O)c3cc(OC)c(OC)cc3NC(=O)c3cnc4ccccc4c3)cc1)CC2 was read as Methyltransferases inactive.
For Cc1nn(C)cc1C(=O)NCCn1c(C)cnc1C1CC1 the results were Methyltransferases inactive.
Screening CCn1nc(C)c(-c2cc(C(=O)N3CCC(CCOc4ccccc4OC)C3)no2)c1C (stereo not drawn) returned Methyltransferases inactive.
Cc1ccc(N2C(=O)c3cc4sccc4n3CC2(C)C(=O)NC2CCCC(C)C2C)cc1 (stereo not drawn) was read as Methyltransferases inactive.
Screening O=C(NCC1CC1)C1CCc2ncc(-c3ccc(F)cc3)n2C1 (stereo not drawn) returned Methyltransferases inactive.
For COc1cc(N2CCOCC2)ccc1Nc1ncc(F)c(Nc2ccccc2NS(C)(=O)=O)n1 the results were Methyltransferases active.
Screening CCn1ccc2oc(C)c(C(=O)N3CCN(c4cccc(C)c4C)CC3)c2c1=O returned Methyltransferases inactive.
For COc1cc(/C=C/C(=O)OC2CC(OC(C)=O)C(OC(C)=O)C3C2CCC2C(=O)OC(c4ccoc4)CC23C)ccc1O[C@@H]1O[C@H](CO)[C@@H](O)[C@H](O)[C@H]1O (stereo partly drawn) the results were Methyltransferases inactive.
Screening COc1ccccc1CN1C(=O)c2cc3occc3n2CC1(C)C(=O)NC1CCCC(C)C1C (stereo not drawn) returned Methyltransferases inactive.
Screening Cc1ccc(-c2ncccc2CNS(=O)(=O)c2cc(F)ccc2C)cc1 returned Methyltransferases inactive.
For C[C@](N)(Cc1ccc(O)cc1)C(=O)O the results were Methyltransferases inactive.
`CCCCNc1nc2c(-c3ccccc3)nnn2c2ccccc12` gave Methyltransferases inactive.
O=C(Nc1ccc(F)c(Cl)c1)N1Cc2c(sc3c2CCCC3)-n2cccc2C1c1ccccc1 (stereo not drawn) was read as Methyltransferases inactive.
For Nc1ncnc2c1ncn2[C@@H]1O[C@H](COP(=O)(O)CP(=O)(O)OP(=O)(O)O)[C@@H](O)[C@H]1O the results were Methyltransferases inactive.
For Cc1nc2ccc(C(=O)NC(C(=O)O)c3c(C)n[nH]c3C)cc2[nH]1 (stereo not drawn) the results were Methyltransferases inactive.
Screening Cc1ccc(CNc2ncnc3ccc(-c4ccc(CO)o4)cc23)o1 returned Methyltransferases active.
Screening C=CC(=O)Nc1cccc(Oc2nc(Nc3ccc(N4CCN(C)CC4)cc3)ncc2Cl)c1 returned Methyltransferases active.
Cc1c[nH]c2nccc(Oc3c(F)cc(Nc4cc(Cl)nc(N)n4)cc3F)c12 was read as Methyltransferases active.
`CCC1c2ccc(C)n2CCN1C(=O)Nc1ccc2c(c1)OCCO2` (stereo not drawn) gave Methyltransferases inactive.
Nc1c(NC/C=C\COc2cc(CN3CCCCC3)ccn2)c(=O)c1=O was read as Methyltransferases active.
For CCCn1c(=O)c2ccc(C(=O)NCC(C)C)cc2n2c(SCC(=O)NC(C)(C)C)nnc12 the results were Methyltransferases inactive.
Screening C/C=C(/C)C(=O)O[C@H]1C=C(CO)C(=O)[C@H](OC(=O)/C(C)=C/CO)[C@H]1C(C)C returned Methyltransferases active.
O=S(=O)(Cc1ccccc1)N[C@H]1CO[C@H]2[C@@H]1OC[C@@H]2Nc1nccc(-c2cccc(F)c2)n1 was read as Methyltransferases inactive.
`COCCC1(NS(C)(=O)=O)CCN(S(=O)(=O)c2cc(OC)ccc2OC)CC1` gave Methyltransferases inactive.
Screening C[N+](C)(C)CC=O returned Methyltransferases inactive.
`c1nc(NC2CCCCCC2)c2cc(CNC[C@H]3CCCO3)sc2n1` gave Methyltransferases inactive.
C[C@H]1[C@H](C)CC[C@]2(C(=O)O)CC[C@]3(C)C(=CC[C@@H]4[C@@]5(C)C[C@@H](O)[C@H](O)[C@@](C)(CO)[C@@H]5CC[C@]43C)[C@H]12 was read as Methyltransferases inactive.
CC12CC34C=CC(=O)C(C)(CCC(=O)O)C3C(CC1C4)O2 (stereo not drawn) was read as Methyltransferases inactive.
Screening CC1(C(=O)NC2CCCC2)Cn2c(nc3ccccc32)C(=O)N1Cc1cccc(Cl)c1 (stereo not drawn) returned Methyltransferases inactive.
COc1cccc(-c2ccc([C@@H](Oc3cc(-c4ccc(C[C@H](N)C(=O)O)cc4)nc(N)n3)C(F)(F)F)cc2)c1 was read as Methyltransferases inactive.
For CN(CCc1ccccn1)[C@H]1[C@@H]2OC[C@@H](O2)[C@@H](NCc2ccncc2)[C@@H]1O the results were Methyltransferases inactive.
COc1cccc(-c2cc(-c3cccs3)nc3c(C)noc23)c1 was read as Methyltransferases inactive.
O=C1CCN(Cc2cccc(F)c2)CCCCCCN1 was read as Methyltransferases inactive.
Screening O=c1c2cc(-c3cccs3)nn2ccn1CC(O)c1cccc(Cl)c1 (stereo not drawn) returned Methyltransferases inactive.
For COc1ccc(-c2n[nH]n3c2nc(=O)c2ccc(C(=O)NCCCOC(C)C)cc23)cc1 the results were Methyltransferases inactive.
Cc1cc(C)c(NC(=O)N(Cc2ccc3c(c2)Cc2ccccc2-3)C2CCCCCC2)c(C)c1 was read as Methyltransferases active.
For Cn1c(=O)n(C)c2cc(S(=O)(=O)Nc3ccc(Br)cc3)ccc21 the results were Methyltransferases inactive.
